This is an account of results in PubChem BioAssay (NCI).

About 83,000 compounds went through this panel and 20% of them were active in at least one assay; those are over-represented in the sample as a whole.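 Cells were grown in 96-well plates and exposed to the test compound at a single concentration for 48 hours; results are reported as percent growth, with values below 10 considered active.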 Values without a mark were called inactive. Calls of active or inactive are those of the source.

The subject of the first experiment is NCI-H23 lung. The experiment is described as follows: NCI-60 one-dose screen, 48 h (100 = growth as untreated, 0 = no growth, -100 = all killed). Conditions: 10 µM unless noted.
Take `Nc1nc2c3ccncc3cc(-c3cccc(Cl)c3)c2c2cnccc12`: the growth is 66.8%.
Still for that read-out and setting: the result for `O=C1c2cc3c(cc2-c2c1c1ccc(F)cc1c(=O)n2CCCN1CCOCC1)OCO3` reads 40.6%.
As for `c1ccc(CN2C(c3ccccc3)=Nc3ccccc3C2c2c[nH]c3ccccc23)cc1` (stereo unspecified), the growth was 27.4%.
On the same count and under the same terms, the result for `O=C1C(Cl)=C(Nc2ccc(S(=O)(=O)c3ccc(NC4=C(Cl)C(=O)c5ccccc5C4=O)cc3)cc2)C(=O)c2ccccc21` reads -12.9% (active); that for `CCc1cccc(CC)c1NC(=O)c1sc2nc3c(cc2c1N)CCCC3`, 87%; that for `COc1cc2[nH]c(C(=O)c3cc(OC)c(OC)c(OC)c3)c(N)c2cc1C#CCO`, 35.7%.
`Cn1cc(-c2csc(-c3cn(C(=O)OC(C)(C)C)c4ccc(Br)cc34)n2)c2cccnc21`: the growth is 92.2%.
Consider `Fc1cccc(-c2[nH]nc3nc(Nc4cccnc4)sc23)c1`, for which the growth was 43.3%.
In the case of `O=Cc1nc2ccccc2[nH]1`, the growth is 97.9%.
With `N#C/C(=C\c1ccc(-c2ccc(Br)cc2)o1)c1nc(-c2ccco2)cs1`, the growth is 89.4%.
Still for that read-out and setting: under `C[C@H]1OC(=O)/C=C/[C@@H](O)[C@@H](O)CCCCCCCC[C@@H]1O` stands 95.1%.
Turning to `C=C1C(=O)O[C@H]2[C@H]1CC/C(COC(=O)NCc1cc3ccccc3[nH]1)=C\CC[C@@]1(C)O[C@@H]21`, the growth is 35.8%.
On the same count and under the same terms, under `Cc1ccc(-c2nn(Cc3cn(-c4cc(C)nc5ccccc45)nn3)c3ncnc(N)c23)cc1` stands 68.7%; under `COc1ccc(-c2nc3ncccn3c2-c2nc3ccc(Br)cc3[nH]2)cc1`, 98.4%.
On to `CCCCC[C@H]1C/C=C2/C(=O)C(Cl)=C[C@@H]2C/C=C\CCCC(=O)O[C@@H](CCCCC)C/C=C2/C(=O)C(Cl)=C[C@@H]2C/C=C\CCCC(=O)O1`, for which the growth was -24.7% (active).
With `O=C1CNCCN1`, the growth was 96.4%.
Turning to `COc1ccc2c3c(c4ccccc4cc13)C(=O)N(CCN(C)CCN)C2=O`, the growth is -71.4% (active).
Regarding `CCN(CC)CCCCCNc1cc(OC(=O)c2ccccc2)cc2cccnc12`, the growth was 92%.
Still for that read-out and setting: the result for `CC(=O)OC(C)COc1ccc(-c2ccccc2)cc1` (stereo unspecified) reads 107%; that for `COc1ccc(CCN2C(=O)C(C)(C)SC2=S)cc1OC`, 101%.
Same read-out and setting: the result for `c1ccc2[nH]c(-c3cc(-c4ccc5c(c4)OCO5)n[nH]3)nc2c1` reads 68.8%; that for `Cn1cc(-c2csc(-c3cn(CCCN4CCCCC4)c4ccccc34)n2)c2cccnc21`, 84%; that for `COC(=O)[C@]12CC[C@@H](C)[C@H](C)[C@@H]1C1=CC[C@@H]3[C@@]4(C)C[C@@H](O)[C@H](O)[C@@](C)(CO)C4=CC[C@@]3(C)[C@]1(C)CC2`, -57.8% (active).
Still for that read-out and setting: the result for `CC1(n2nnnc2N2CCCN(c3ncccc3N)CC2)CCC1` reads 103%; that for `C=C1CC[C@@H](C(=O)OC)Cc2nc(C)ccc21`, 97%; that for `Clc1cc(Cl)cc(Nc2ccc3c(OCCCN4CCOCC4)cccc3n2)c1`, 77%.
Turning to `Cc1ccc(-c2ccc(/C=C(\C#N)c3nc(-c4ccco4)cs3)o2)cc1`, the growth was 95%.
On to `CCSc1ncnc2c1ncn2C1OC(CO)C(O)C1O` (stereo unspecified), for which the growth is 24.6%.
Take `CCN(CC)C(=O)CCCCCn1c2ccccc2c2c3c(c4c5ccccc5[nH]c4c21)C(=O)N(O)C3=O`: the growth is 46.8%.
Take `N#C/C(=C\c1ccc(-c2ccccc2)o1)c1nc(-c2ccco2)cs1`: the growth is 82.7%.
In the case of `C/C(=N\Nc1cc(C)c2cc(C)ccc2n1)c1ccccn1`, the growth was 10.2%.
The same measure, in the same setting: under `O=C1c2ccccc2NC(c2cn(-c3ccccc3)nc2-c2cccs2)N1Cc1ccccc1` (stereo unspecified) stands 74%; under `C[C@]12CC[C@@H]3c4ccc(O)cc4CC[C@H]3[C@@H]1C[C@H](O)[C@@H]2O`, 91.2%.
As for `CC(=O)n1c(/C(C#N)=C/c2ccc(N(C)C)cc2)cc2ccccc21`, the growth is 40.5%.
Turning to `Fc1ccc2[nH]cc(-c3nc(-c4c[nH]c5ncccc45)cs3)c2c1`, the growth was 43.7%.
The same measure, in the same setting: the result for `S=c1[nH]nc2ccccn12` reads 104%; that for `N#Cc1c(-c2ccc(O)cc2)c2c(N)nn(-c3ccccc3)c2[nH]c1=O`, 98.9%.
As to `COc1ccc(OC)c(-c2c(C#N)c(-c3ccco3)nc3c2c(-c2ccccc2)nn3-c2ccccc2)c1`, the growth is 96.7%.

A further experiment deals with NCI-H226 lung. Described as above. The note with it: 10 µM unless noted.
In the case of `Nc1nc2c3ccncc3cc(-c3cccc(Cl)c3)c2c2cnccc12`, the growth was 33.1%.
Consider `O=C1c2cc3c(cc2-c2c1c1ccc(F)cc1c(=O)n2CCCN1CCOCC1)OCO3`, for which the growth was 20.4%.
In the case of `c1ccc(CN2C(c3ccccc3)=Nc3ccccc3C2c2c[nH]c3ccccc23)cc1` (stereo unspecified), the growth was 59.3%.
Regarding `O=C1C(Cl)=C(Nc2ccc(S(=O)(=O)c3ccc(NC4=C(Cl)C(=O)c5ccccc5C4=O)cc3)cc2)C(=O)c2ccccc21`, the growth is 91.2%.
For `CCc1cccc(CC)c1NC(=O)c1sc2nc3c(cc2c1N)CCCC3`, the growth was 83.2%.
With `COc1cc2[nH]c(C(=O)c3cc(OC)c(OC)c(OC)c3)c(N)c2cc1C#CCO`, the growth is 27.9%.
On the same count and under the same terms, the result for `Cn1cc(-c2csc(-c3cn(C(=O)OC(C)(C)C)c4ccc(Br)cc34)n2)c2cccnc21` reads 101%.
Consider `Fc1cccc(-c2[nH]nc3nc(Nc4cccnc4)sc23)c1`, for which the growth was 70.8%.
Same read-out and setting: under `O=Cc1nc2ccccc2[nH]1` stands 97.6%; under `N#C/C(=C\c1ccc(-c2ccc(Br)cc2)o1)c1nc(-c2ccco2)cs1`, 88.2%.
For the molecule `C[C@H]1OC(=O)/C=C/[C@@H](O)[C@@H](O)CCCCCCCC[C@@H]1O`, the growth was 89.3%.
For the molecule `C=C1C(=O)O[C@H]2[C@H]1CC/C(COC(=O)NCc1cc3ccccc3[nH]1)=C\CC[C@@]1(C)O[C@@H]21`, the growth is 64.5%.
`Cc1ccc(-c2nn(Cc3cn(-c4cc(C)nc5ccccc45)nn3)c3ncnc(N)c23)cc1`: the growth is 35%.
With `COc1ccc(-c2nc3ncccn3c2-c2nc3ccc(Br)cc3[nH]2)cc1`, the growth was 93.5%.
In the case of `CCCCC[C@H]1C/C=C2/C(=O)C(Cl)=C[C@@H]2C/C=C\CCCC(=O)O[C@@H](CCCCC)C/C=C2/C(=O)C(Cl)=C[C@@H]2C/C=C\CCCC(=O)O1`, the growth is -34.3% (active).
For the molecule `O=C1CNCCN1`, the growth is 97.1%.
Regarding `COc1ccc2c3c(c4ccccc4cc13)C(=O)N(CCN(C)CCN)C2=O`, the growth was -67.4% (active).
Still for that read-out and setting: under `CCN(CC)CCCCCNc1cc(OC(=O)c2ccccc2)cc2cccnc12` stands 118%; under `CC(=O)OC(C)COc1ccc(-c2ccccc2)cc1` (stereo unspecified), 106%; under `COc1ccc(CCN2C(=O)C(C)(C)SC2=S)cc1OC`, 105%.
Regarding `c1ccc2[nH]c(-c3cc(-c4ccc5c(c4)OCO5)n[nH]3)nc2c1`, the growth was 70.7%.
For `Cn1cc(-c2csc(-c3cn(CCCN4CCCCC4)c4ccccc34)n2)c2cccnc21`, the growth is 52.7%.
As for `COC(=O)[C@]12CC[C@@H](C)[C@H](C)[C@@H]1C1=CC[C@@H]3[C@@]4(C)C[C@@H](O)[C@H](O)[C@@](C)(CO)C4=CC[C@@]3(C)[C@]1(C)CC2`, the growth is -47.4% (active).
In the case of `CC1(n2nnnc2N2CCCN(c3ncccc3N)CC2)CCC1`, the growth was 90.4%.
In the case of `C=C1CC[C@@H](C(=O)OC)Cc2nc(C)ccc21`, the growth was 103%.
On to `Clc1cc(Cl)cc(Nc2ccc3c(OCCCN4CCOCC4)cccc3n2)c1`, for which the growth was 26.6%.
The same measure, in the same setting: under `Cc1ccc(-c2ccc(/C=C(\C#N)c3nc(-c4ccco4)cs3)o2)cc1` stands 92.7%; under `CCSc1ncnc2c1ncn2C1OC(CO)C(O)C1O` (stereo unspecified), 62.9%.
Still for that read-out and setting: under `CCN(CC)C(=O)CCCCCn1c2ccccc2c2c3c(c4c5ccccc5[nH]c4c21)C(=O)N(O)C3=O` stands 69.9%.
Turning to `N#C/C(=C\c1ccc(-c2ccccc2)o1)c1nc(-c2ccco2)cs1`, the growth is 81.3%.
With `C/C(=N\Nc1cc(C)c2cc(C)ccc2n1)c1ccccn1`, the growth is -5.19% (active).
Still for that read-out and setting: under `O=C1c2ccccc2NC(c2cn(-c3ccccc3)nc2-c2cccs2)N1Cc1ccccc1` (stereo unspecified) stands 96.3%.
Regarding `C[C@]12CC[C@@H]3c4ccc(O)cc4CC[C@H]3[C@@H]1C[C@H](O)[C@@H]2O`, the growth is 85%.
On to `CC(=O)n1c(/C(C#N)=C/c2ccc(N(C)C)cc2)cc2ccccc21`, for which the growth was 61.1%.
Consider `Fc1ccc2[nH]cc(-c3nc(-c4c[nH]c5ncccc45)cs3)c2c1`, for which the growth was 47.4%.
For the molecule `S=c1[nH]nc2ccccn12`, the growth is 122%.
Same read-out and setting: under `N#Cc1c(-c2ccc(O)cc2)c2c(N)nn(-c3ccccc3)c2[nH]c1=O` stands 94.5%; under `COc1ccc(OC)c(-c2c(C#N)c(-c3ccco3)nc3c2c(-c2ccccc2)nn3-c2ccccc2)c1`, 90.1%.
